Source: PubChem
MARV entry inh – Marburg virus entry inhibition; 300,000 compounds, 1.8% hits; Potency, µM (top dose mostly 37.8 µM), for the others: at the top dose activity change, negative = inhibition, hits mostly inhibitors; Marburg virus pseudotyped entry inhibition, cell reporter; calls by dose curve; tested in HEK293 cells; further: potency means the concentration at half of the fitted maximal effect; on the % scale 0 is the no-effect control and ±100 the full control effect
LASV entry inh – blocks Lassa virus binding to or entry into cells. AID 540256. 300,000 compounds, 1.2% hits. Potency, µM (highest dose often 37.9 µM), without a hit: at the highest dose activity change, negative = inhibition, most hits filed as inhibitors. Lassa virus pseudotype entry inhibition, cell reporter; calls by dose curve; tested in HEK293 cells; further: potency means the concentration at half of the fitted maximal effect; on the % scale 0 is the no-effect control and ±100 the full control effect; nearly all actives have a fitted effect of over 50% in size
Shiga inhibitor – Shiga toxin inhibition | Vero cells, Shiga toxin protein synthesis inhibition reporter | inhibition, % at 38.7 µM | 290,000 compounds, 9.2% hits | AID 2315; in the data active means inhibition mostly above about 28%, no sharp cut-off; inactive means mostly below about 43%; further: 0% is about no effect
CHX counter – counter-screen hit for Shiga toxin inhibitors, cycloheximide; cell reporter, cycloheximide protein synthesis inhibition counterscreen; max response, %; 300,000 compounds, 12% hits; AID 2314; in the data active means max response mostly above about 13%, no sharp cut-off; inactive means mostly below about 14%; further: read at 38.3 µM for the half of the compounds with a filed dose; 0% is about no effect
AMA1 RON2 block – AMA1-RON2 (P. falciparum) interaction inhibition; AID 720542; AlphaScreen AMA1-biotinylated RON2 peptide binding; 360,000 compounds, 0.2% hits; Potency, µM (highest dose often 58.2 µM), without a hit: at the top dose activity change, negative = inhibition, hits mostly inhibitors; active means well fitted inhibition curve with a large enough effect; inconclusive means small, poorly fitted or top-dose-only effect; inactive means no such curve, though single readings can be large or run the other way;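 further: potency means the concentration at half of the fitted maximal effect; 0% = vehicle wells and -100% = peptide control; nearly all actives have a fitted effect of over 45% in size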
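AMA1 (3D7) with his tag at 25 nM final met compounds first, then biotinylated RON2 peptide at 25 nM; detection used donor plus acceptor beads, 10 µg/mL apiece, read by AlphaScreen after 30 min at room temperature.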
Starred values were filed as active, the others as inactive; ? = inconclusive; . = no result shown; [ ] = another dose, or the depositor's remark. This excerpt belongs to a sample that is enriched for hits.

SMILES | MARV entry inh | LASV entry inh | Shiga inhibitor | CHX counter | AMA1 RON2 block
Cc1ccc(O)c(C2=Nc3ccccc3C2(C)C)c1 | . | . | 89* | 49* | 117%
C/[N+]([O-])=C\CC(=O)c1ccc(-c2ccccc2)cc1 | 16%[46.1 µM] | 1% | 20 | 24* | 0%
CN(C)c1ccc(-c2ccnc3c2CC(C)(C(=O)Nc2ccc(F)c(Cl)c2)O3)cc1 (stereo not given) | . | . | . | . | -15%
CC(SC1=NCCS1)C(=O)Nc1nnc(-c2ccc(Br)cc2)s1 (stereo not given) | . | . | 38* | 21* | 2%
COc1ccccc1OCc1cc(C(=O)N(C)CCC2CCOCC2)no1 | . | . | . | . | 16%
Cc1cccc(OCCCn2c(=O)oc3ccccc32)c1 | 28%[46.1 µM] | 24%[46.1 µM] | 50* | 22* | 6%
CCn1c(SCC(=O)Nc2ccc3c(c2)OCCO3)nnc1-c1c[nH]c2ccccc12 | . | . | 14 | 12* | -13%
COc1cccc(/C=N/N2C(=O)NC3(CCCCC3)C2=O)c1O | 12% | ? | 51 | 37* | 100%
CC(C)(C)c1ccc(NC(=O)Nc2ccc(F)cc2)cc1 | ? | ? | 68* | 42* | -15%
O=C1C(=O)N(Cc2cccnc2)C(c2cccc(O)c2)/C1=C(\O)c1ccc2c(c1)OCCO2 (stereo not given) | . | . | 74* | 25* | 9%
Cc1occc1C(=O)N/N=C/C=C/c1ccccc1[N+](=O)[O-] | 11%[46.1 µM] | 25% | 30 | 42* | 28%
O=C(CN1CCN(S(=O)(=O)/C=C/c2ccccc2)CC1)NCC(F)(F)F | -11%[46.1 µM] | . | -13 | -10 | 7%
CCCCC(=O)Nc1ccccc1C(C)C | . | . | -2 | -1 | .
Cc1ccc(C(=O)N/N=C\c2ccc(Br)o2)o1 | ? | 16% | 30 | 16 | 21%
COc1ccc(CN(C)C(=O)c2cc(-c3ccccc3)nc3ccc(C)cc23)c(OC)c1OC | ? | ? | 27 | 17* | -14%
Cc1c(/C=N/NC(=O)c2ccc3c(c2)OCO3)cnn1C | -6% | 0% | 31 | 11 | -25%
C=CC(=O)Oc1ccc(N2Cc3ccccc3C2=O)cc1 | . | . | . | . | 0%
Cc1ccc(Nc2nnc(SCC3CCCCO3)s2)cc1 (stereo not given) | 30% | -19% | 54* | 41* | -3%
COc1cc(OC)cc(C(=O)NNC(=O)c2ccccc2Br)c1 | 20% | 28% | -7 | -2 | 77%
CC1(C)[C@@]2(C(=O)N(CCC#N)CCC#N)CC[C@]1(C)C(=O)C2 | -2% | . | . | . | .
CCCCC(=O)Nc1ccc(NC(=S)NC(=O)c2cccs2)cc1OC | 19% | -3% | 24 | 3 | 26%
CC(CCc1ccco1)NC(=O)Nc1cccc(F)c1 (stereo not given) | 0% | ? | 16 | 21* | -5%
CN1C(=O)[C@]2(c3ccccc31)[C@H]1CCCC=C1C(C#N)=C(N)C2(C#N)C#N | -6% | . | . | . | .
COc1ccc(C(=O)NCCCOC(C)C)cc1OC1CCN(C(C)=O)CC1 | ? | 2% | 96* | 36* | 1%
Cc1ccccc1NC(=O)NNC(=O)c1ccc2ccccc2c1 | . | . | -7 | 0 | 75%
SMILES | MARV entry inh | LASV entry inh | Shiga inhibitor | CHX counter | AMA1 RON2 block
COc1ccc(C(CNC(=O)c2cccc(NS(=O)(=O)c3ccc(Br)cc3)c2)N(C)C)cc1 (stereo not given) | ? | ? | . | . | -15%
CC/C(Cc1ccccc1)=N\NC(=O)c1cc(C)oc1C | 1% | 22% | 1 | -2 | 51%
C[C@H](CO)N1C[C@H](C)[C@H](CN(C)Cc2ccc(Oc3ccccc3)cc2)Oc2cc(Br)ccc2S1(=O)=O | . | . | . | . | -18%
c1ccc2[nH]c3cc4ncnc4cc3nc2c1 | -25% | -11% | 36* | 28* | -12%
Cc1ccccc1C(=O)Nc1ccc2c(c1)CCCN2C(=O)c1cccs1 | . | 0.89µM* | 11 | 10 | -8%
C/C(CCC(C)C)=N\NC(=S)NCc1ccccc1 | . | . | -4 | 10 | 52%
NC(=S)N/N=C/c1ccc(-n2nncc2-c2ccc(Cl)cc2)cc1 | ? | 11µM* | 11 | -6 | 60%
CCC1(c2ccc(F)cc2)NC(=O)N(CC(=O)Nc2ccc3c(c2)OCCO3)C1=O (stereo not given) | . | . | . | . | 5%
CCOc1cccc(C2/C(=C(\O)c3ccc4c(c3)OCCO4)C(=O)C(=O)N2Cc2ccncc2)c1 (stereo not given) | 21%[46.1 µM] | 6%[46.1 µM] | -3 | -4 | 19%
